Source: PubChem BioAssay (NCATS)
Where “and” joins values, the source holds several entries; their conditions need not be identical. Equal values may be shown once. Results filed as inconclusive are left out. Where a call stands in place of a potency, no number is given. The source holds several records for some structures; these can differ, active in one and inactive in another. Calls of active or inactive are those of the source. Unless noted, the call rests on the fitted dose curve; in most records, active means well fitted curve in the direction sought with a large enough effect; inconclusive means small, poorly fitted or top-dose-only effect, or another doubt; inactive means no such curve, though single readings can be large; an effect the other way counts as inactive or inconclusive.

Tests used:
[1] = Primary qHTS for small molecule stabilizers of the endoplasmic reticulum resident proteome: Secreted ER Calcium Modulated Protein (SERCaMP) assay (AID 1508630)
Summary of the method: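 GLuc-SERCaMP-expressing SH-SY5Y cells, pretreated 16 h with compound, are challenged with thapsigargin to empty ER calcium stores; after 4 h, coelenterazine is added directly to the medium and luminescence is imaged.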

[2] = target: Cytochrome P450 2D6 (Homo sapiens) (UniProt P10635); assay: Cytochrome P450 family 2 subfamily D member 6 (CYP2D6) small molecule antagonists: luciferase biochemical (cell-free) qHTS assay (AID 1645840; active means well fitted curve in the direction sought with a large enough effect in the repeat runs; an effect the other way counts as inactive or inconclusive; further: nearly all actives have a fitted effect of over 55% in size; further: potency means the concentration at half of the fitted maximal effect)
Summary of the method: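 P450-Glo luminescent screen: recombinant CYP2D6 enzyme–proluciferin substrate mix preincubated with compound 10 min at room temperature, then NADPH regeneration added for 1 h at room temperature. Detection reagent added for 20 min; luciferin light read as relative luminescence units.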

[3] = target: Cytochrome P450 2C9 (Homo sapiens) (UniProt P11712); assay: Cytochrome P450 family 2 subfamily C member 9 (CYP2C9) small molecule antagonists: luciferase biochemical (cell-free) qHTS assay (AID 1645842; active means well fitted curve in the direction sought with a large enough effect in the repeat runs; an effect the other way counts as inactive or inconclusive; further: nearly all actives have a fitted effect of over 55% in size; further: potency means the concentration at half of the fitted maximal effect)
Summary of the method: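 Luminescence, after 20 min with luciferin detection reagent, reflected CYP2C9 turnover during a 1 h NADPH-driven reaction at 37C. Enzyme-substrate mix contained 0.4% bovine serum albumin and was preincubated with compound 10 min at room temperature.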

[4] = Primary qHTS for inhibitors of nuclear receptor binding SET domain protein 2 (NSD2) in an RCH-ACV wild type WT cells (2C) (AID 1645877); further: nearly all actives have a fitted effect of over 70% in size; further: potency means the concentration at half of the fitted maximal effect
[5] = Primary qHTS for inhibitors of nuclear receptor binding SET domain protein 2 (NSD2) in an isogenic RCH-ACV NSD2 p.E1099K mutant (9B) (AID 1645876); further: nearly all actives have a fitted effect of over 70% in size; further: potency means the concentration at half of the fitted maximal effect
[6] = target: N-terminal Xaa-Pro-Lys N-methyltransferase 1 (Homo sapiens) (UniProt Q9BV86); assay: Confirmatory qHTS for Inhibitors of N-terminal methyltransferase 1 (NTMT1): MTaseGlo Assay (AID 1645874); further: potency means the concentration at half of the fitted maximal effect; nearly all actives have a fitted effect of over 65% in size
Summary of the method: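 Preincubation of NTMT1 (125 nM) plus SAM (100 uM) with test compounds lasted 15 min; methylation of 1 uM SPKRIA then proceeded 30 min in the dark at room temperature. Luciferase signal reported SAH produced.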

[7] = target: Catechol O-methyltransferase (Homo sapiens) (UniProt P21964); assay: Confirmatory Screen for Target Class Profiling of Small Molecule Inhibitors of Methyltransferases (AID 1745852; calls by dose curve; further: potency means the concentration at half of the fitted maximal effect); settings: MTase-Glo luminescence, SAH detection, recombinant enzyme; measured here: COMT max response; stronger effect = lower value
[8] = target: Guanidinoacetate N-methyltransferase (Homo sapiens) (UniProt Q14353); assay: as above; settings: MTase-Glo luminescence, SAH detection, recombinant enzyme; activity change, negative = inhibition: at 57.3 µM (top of the series)
[9] = target: Nicotinamide N-methyltransferase (Homo sapiens) (UniProt P40261); assay: as above; settings: MTase-Glo luminescence, SAH detection, recombinant enzyme; measured here: NNMT max response; stronger effect = lower value
[10] = target: Phenylethanolamine N-methyltransferase (Homo sapiens) (UniProt P11086); assay: as above; settings: MTase-Glo luminescence, SAH detection, recombinant enzyme; measured here: PNMT max response; stronger effect = lower value
[11] = NCATS anti-infectives library activity on HEK293 viability as a counter-qHTS vs the C. elegans viability qHTS (AID 1745854);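 further: HEK293 cells exposed to compounds for 24 hr before the viability read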
Summary of the method: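 HEK293 cells (1,500/well) exposed 24 hr at 37C to 1:5 titrations, up to 41.7 uM final; counter-screen to a C. elegans viability qHTS. Viability by CellTiter-Glo luminescence after 10 min at room temperature; digitonin as control.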

[12] = target: Rap guanine nucleotide exchange factor 3 (Homo sapiens) (UniProt O95398); assay: Confirmatory qHTS for agonist of cAMP-regulated guanine nucleotide exchange factor 3 (EPAC1) (AID 1645881);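 further: EPAC1 catalysed release of BODIPY-GDP from Rap1B seen as fluorescence loss; nearly all actives have a fitted effect of over 75% in size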
[13] = target: Rap guanine nucleotide exchange factor 4 (Homo sapiens) (UniProt Q8WZA2); assay: Confirmatory qHTS for agonist of cAMP-regulated guanine nucleotide exchange factor 4 (EPAC2) (AID 1645884);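 further: nucleotide exchange releases bodipy-GDP from Rap1 and this lowers its fluorescence; nearly all actives have a fitted effect of over 65% in size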
[14] = target: Rap guanine nucleotide exchange factor 4 (Homo sapiens) (UniProt Q8WZA2); assay: Confirmatory qHTS for antagonist of cAMP-regulated guanine nucleotide exchange factor 4 (EPAC2) (AID 1645885); further: nearly all actives have a fitted effect of over 25% in size
[15] = target: Rap guanine nucleotide exchange factor 3 (Homo sapiens) (UniProt O95398); assay: Counterscreen qHTS for antagonist of cAMP-regulated guanine nucleotide exchange factor 3 (EPAC1) (AID 1645888);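 further: fluorescence loss as bound BODIPY-GDP is released from Rap1B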
Summary of the method: (§1)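 Rap1B-BODIPY-GDP 250 nM + GDP 50 uM; cpds 7-pt, final 9.74 nM–152 uM (activator mode) or from 7.32 nM upwards (inhibitor mode); RT; FI 480/540 nm at 5 and 30 min, then ± cAMP, reread.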

[16] = target: Rap guanine nucleotide exchange factor 3 (Homo sapiens) (UniProt O95398); assay: Counterscreen qHTS for agonist of cAMP-regulated guanine nucleotide exchange factor 3 (EPAC1) (AID 1645889); further: nearly all actives have a fitted effect of over 40% in size
Summary of the method: as §1

Papain (Carica papaya) = Papain (Carica papaya) (UniProt P00784); assay: Primary qHTS assay for inhibitors of the protease papain (AID 1645873);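 further: papain turnover of Z-FR-AMC read as the AMC fluorescence gain over 10 min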
Sequence of Papain (Carica papaya) (P00784 whole entry, looked up): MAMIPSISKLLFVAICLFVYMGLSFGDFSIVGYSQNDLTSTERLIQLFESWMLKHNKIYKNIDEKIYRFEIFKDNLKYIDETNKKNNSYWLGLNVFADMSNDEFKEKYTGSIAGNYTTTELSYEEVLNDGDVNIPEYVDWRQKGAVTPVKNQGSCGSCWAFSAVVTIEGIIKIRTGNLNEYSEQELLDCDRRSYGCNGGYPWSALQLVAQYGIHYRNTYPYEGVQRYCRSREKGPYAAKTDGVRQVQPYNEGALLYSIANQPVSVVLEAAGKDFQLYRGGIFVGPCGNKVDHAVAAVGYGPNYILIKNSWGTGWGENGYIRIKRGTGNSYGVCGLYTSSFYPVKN

Sequence of Cytochrome P450 2D6 (Homo sapiens) (P10635 whole entry, looked up): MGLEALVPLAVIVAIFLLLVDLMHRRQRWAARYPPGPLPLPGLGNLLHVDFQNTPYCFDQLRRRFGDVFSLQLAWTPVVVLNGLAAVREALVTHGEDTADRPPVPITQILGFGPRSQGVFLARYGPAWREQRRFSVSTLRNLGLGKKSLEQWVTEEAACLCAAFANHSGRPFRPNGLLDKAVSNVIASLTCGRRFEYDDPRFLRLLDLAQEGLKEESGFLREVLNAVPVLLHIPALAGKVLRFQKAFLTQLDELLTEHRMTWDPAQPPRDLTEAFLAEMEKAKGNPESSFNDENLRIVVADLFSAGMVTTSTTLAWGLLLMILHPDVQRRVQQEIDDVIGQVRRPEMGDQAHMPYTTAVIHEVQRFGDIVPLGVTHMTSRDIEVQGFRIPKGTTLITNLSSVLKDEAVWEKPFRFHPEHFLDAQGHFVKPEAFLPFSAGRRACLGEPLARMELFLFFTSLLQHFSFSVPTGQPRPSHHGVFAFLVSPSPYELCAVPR
Sequence of Cytochrome P450 2C9 (Homo sapiens) (P11712 whole entry, looked up): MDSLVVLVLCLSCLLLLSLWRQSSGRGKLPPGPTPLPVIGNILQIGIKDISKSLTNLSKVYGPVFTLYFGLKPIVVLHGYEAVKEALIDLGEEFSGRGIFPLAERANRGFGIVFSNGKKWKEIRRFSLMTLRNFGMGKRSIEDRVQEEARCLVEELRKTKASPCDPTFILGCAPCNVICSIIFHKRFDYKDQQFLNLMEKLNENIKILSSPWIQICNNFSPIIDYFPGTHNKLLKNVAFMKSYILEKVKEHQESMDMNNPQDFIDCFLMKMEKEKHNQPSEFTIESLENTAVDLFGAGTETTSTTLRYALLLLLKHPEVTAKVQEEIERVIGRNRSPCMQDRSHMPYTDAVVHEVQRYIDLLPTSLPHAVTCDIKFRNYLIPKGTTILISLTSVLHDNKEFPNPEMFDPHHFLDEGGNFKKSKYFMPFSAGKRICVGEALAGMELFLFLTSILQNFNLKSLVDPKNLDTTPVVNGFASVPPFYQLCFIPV
Sequence of Rap guanine nucleotide exchange factor 4 (Homo sapiens) (Q8WZA2 whole entry, looked up): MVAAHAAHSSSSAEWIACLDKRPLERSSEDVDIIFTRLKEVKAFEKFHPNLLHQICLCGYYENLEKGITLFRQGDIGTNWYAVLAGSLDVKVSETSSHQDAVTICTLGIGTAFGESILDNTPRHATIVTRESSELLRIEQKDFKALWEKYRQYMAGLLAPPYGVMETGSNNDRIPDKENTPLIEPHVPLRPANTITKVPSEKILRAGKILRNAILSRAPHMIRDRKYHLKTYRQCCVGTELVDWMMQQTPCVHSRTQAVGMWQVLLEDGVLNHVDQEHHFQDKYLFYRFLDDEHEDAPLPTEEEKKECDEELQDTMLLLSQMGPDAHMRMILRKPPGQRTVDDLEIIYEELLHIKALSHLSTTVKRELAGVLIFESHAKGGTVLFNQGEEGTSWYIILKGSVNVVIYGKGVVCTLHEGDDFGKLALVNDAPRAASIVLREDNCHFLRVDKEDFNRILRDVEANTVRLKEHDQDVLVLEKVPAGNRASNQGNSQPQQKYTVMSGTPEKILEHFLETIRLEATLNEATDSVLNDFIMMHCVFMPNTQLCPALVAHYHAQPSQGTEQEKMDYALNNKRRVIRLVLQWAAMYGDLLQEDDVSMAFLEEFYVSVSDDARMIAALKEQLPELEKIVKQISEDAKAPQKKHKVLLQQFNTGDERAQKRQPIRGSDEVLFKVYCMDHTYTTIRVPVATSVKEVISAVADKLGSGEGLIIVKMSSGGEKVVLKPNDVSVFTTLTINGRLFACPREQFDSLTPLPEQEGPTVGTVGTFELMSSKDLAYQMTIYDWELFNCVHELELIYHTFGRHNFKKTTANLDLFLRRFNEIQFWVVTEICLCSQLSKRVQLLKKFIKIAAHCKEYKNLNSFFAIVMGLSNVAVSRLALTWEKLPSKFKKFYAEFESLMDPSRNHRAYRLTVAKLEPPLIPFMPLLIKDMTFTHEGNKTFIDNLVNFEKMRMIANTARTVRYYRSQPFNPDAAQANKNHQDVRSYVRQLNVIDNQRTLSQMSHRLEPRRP
Sequence of Rap guanine nucleotide exchange factor 3 (Homo sapiens) (O95398 whole entry, looked up): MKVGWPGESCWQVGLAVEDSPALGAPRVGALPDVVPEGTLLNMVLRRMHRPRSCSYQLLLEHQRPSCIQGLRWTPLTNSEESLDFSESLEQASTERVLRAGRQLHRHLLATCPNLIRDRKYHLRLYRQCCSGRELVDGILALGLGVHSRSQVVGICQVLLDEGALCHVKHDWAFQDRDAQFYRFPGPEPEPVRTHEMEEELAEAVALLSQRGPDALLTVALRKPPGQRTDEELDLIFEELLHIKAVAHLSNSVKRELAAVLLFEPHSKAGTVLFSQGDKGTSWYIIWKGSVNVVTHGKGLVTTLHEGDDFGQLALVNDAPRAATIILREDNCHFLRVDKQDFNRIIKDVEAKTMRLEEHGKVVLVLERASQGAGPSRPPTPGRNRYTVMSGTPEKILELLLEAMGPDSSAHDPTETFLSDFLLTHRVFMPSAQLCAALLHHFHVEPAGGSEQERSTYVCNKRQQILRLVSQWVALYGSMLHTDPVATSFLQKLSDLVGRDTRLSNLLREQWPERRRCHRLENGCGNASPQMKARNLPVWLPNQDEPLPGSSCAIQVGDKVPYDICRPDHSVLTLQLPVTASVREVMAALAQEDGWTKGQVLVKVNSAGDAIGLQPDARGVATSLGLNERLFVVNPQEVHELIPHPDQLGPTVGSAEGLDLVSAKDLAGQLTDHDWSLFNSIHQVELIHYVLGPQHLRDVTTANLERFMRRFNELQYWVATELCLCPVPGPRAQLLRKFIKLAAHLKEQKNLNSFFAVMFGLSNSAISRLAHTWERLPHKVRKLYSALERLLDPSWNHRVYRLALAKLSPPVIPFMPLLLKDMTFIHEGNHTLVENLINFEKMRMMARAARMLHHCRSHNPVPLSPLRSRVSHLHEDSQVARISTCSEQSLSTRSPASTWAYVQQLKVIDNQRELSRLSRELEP
Sequence of Phenylethanolamine N-methyltransferase (Homo sapiens) (P11086 whole entry, looked up): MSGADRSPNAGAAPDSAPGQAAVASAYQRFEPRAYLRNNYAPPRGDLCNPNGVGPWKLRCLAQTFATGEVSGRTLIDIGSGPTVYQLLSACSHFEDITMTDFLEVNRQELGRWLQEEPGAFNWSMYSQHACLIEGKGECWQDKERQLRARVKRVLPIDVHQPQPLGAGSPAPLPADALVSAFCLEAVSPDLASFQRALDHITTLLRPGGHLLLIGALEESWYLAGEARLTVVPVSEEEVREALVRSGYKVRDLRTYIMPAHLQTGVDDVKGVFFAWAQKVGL
Sequence of Catechol O-methyltransferase (Homo sapiens) (P21964 whole entry, looked up): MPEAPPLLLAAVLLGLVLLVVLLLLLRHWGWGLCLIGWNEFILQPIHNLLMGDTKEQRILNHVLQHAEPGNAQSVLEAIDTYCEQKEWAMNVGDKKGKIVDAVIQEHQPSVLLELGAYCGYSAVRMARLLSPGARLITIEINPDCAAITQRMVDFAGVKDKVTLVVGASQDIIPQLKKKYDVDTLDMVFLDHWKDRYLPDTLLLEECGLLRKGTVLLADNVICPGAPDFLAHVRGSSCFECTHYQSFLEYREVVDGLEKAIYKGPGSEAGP
Sequence of Nicotinamide N-methyltransferase (Homo sapiens) (P40261 whole entry, looked up): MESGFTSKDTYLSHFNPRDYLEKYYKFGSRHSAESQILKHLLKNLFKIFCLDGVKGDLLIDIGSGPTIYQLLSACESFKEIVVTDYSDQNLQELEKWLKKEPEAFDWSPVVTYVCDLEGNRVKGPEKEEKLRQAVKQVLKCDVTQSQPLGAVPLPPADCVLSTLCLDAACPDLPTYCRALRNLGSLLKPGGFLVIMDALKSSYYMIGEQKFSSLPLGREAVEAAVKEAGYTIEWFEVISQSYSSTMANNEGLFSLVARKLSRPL
Sequence of N-terminal Xaa-Pro-Lys N-methyltransferase 1 (Homo sapiens) (Q9BV86 whole entry, looked up): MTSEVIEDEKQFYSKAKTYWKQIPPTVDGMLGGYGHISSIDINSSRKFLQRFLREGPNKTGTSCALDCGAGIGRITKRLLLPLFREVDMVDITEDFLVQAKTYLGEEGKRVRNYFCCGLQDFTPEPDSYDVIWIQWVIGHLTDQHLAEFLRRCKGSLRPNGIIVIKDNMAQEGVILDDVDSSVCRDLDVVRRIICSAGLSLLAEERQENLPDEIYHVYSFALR

For Cc1csc(-c2nnc(Nc3ccc(Oc4ncccc4-c4ccnc(N)n4)cc3)c3ccccc23)c1, the Potency [1] was “inactive”, the Potency [2] was “inactive” and the Potency [3] was 12 µM (active). The Potency [4] was “inactive and 3 nM (active)”.

For Cc1ccccc1C(C(=O)NC1CCCCC1)N(C(=O)CNc1ccc(C#N)cc1)c1cccc(F)c1 (configuration not stated), the Potency [1] was “inactive”, the Potency [2] was “inactive” and the Potency [3] was 1.34 µM (active). The Potency [5] was “inactive” and the Potency [4] was “inactive”.

For Cc1cnc(-c2cc(N3CCN(C(=O)CCS(C)(=O)=O)CC3)ncc2Cl)c(C)c1, the Potency [1] was “inactive”, the Potency [2] was “inactive” and the Potency [3] was 21.3 µM (active). The Potency [5] was “inactive” and the Potency [4] was “inactive”.

With CCc1cccc(CC)c1NC(=O)N1Cc2[nH]nc(NC(=O)c3ccc(N4CCN(C)CC4)cc3)c2C1 the Potency [1] was “inactive”, the Potency [2] was “inactive” and the Potency [3] was “inactive”. For the same compound, the Potency [5] was 817 nM (active) and 1.18 µM (active) and the Potency [4] was 409 nM (active) and 468 nM (active).

In the case of CN1CCC(COc2cnc(-c3cccc(Cn4nc(-c5cccc(C#N)c5)ccc4=O)c3)nc2)CC1, the Potency [1] is reported as “inactive”, the Potency [2] is reported as “inactive” and the Potency [3] is reported as 16.9 µM (active). For the same compound, the Potency [5] was 11.8 µM (active) and 16.3 µM (active) and the Potency [4] was 10.5 µM (active) and 16.3 µM (active).

For Cc1ccc(C2=Nc3ccc(Cl)cc3OC2)cc1, the Potency [1] was “inactive” and the Potency [5] was “inactive”.

In the case of Nc1[nH]nc2nnc(-c3c(-c4ccccc4)nn4ccccc34)cc12, the Potency [1] is reported as “inactive”, the Potency [6] is reported as 11.2 µM (active) and the activity [7] is reported as -90.6%. The Potency [8] was 19.2 µM (active), the activity [9] was -76.8% and the activity [10] was -92.5%.

With CN(C)CCN(Cc1ccc(Cl)cc1)c1ccccn1 the Potency [1] was “inactive”, the Potency [2] was 0.0692 µM (active) and the Potency [5] was “inactive”. For the same compound, the outcome [11] was “inactive”.

With CCC(=O)N1CCN(c2ccc(-n3c(=O)ccc4cnc5ccc(-c6cnc7ccccc7c6)cc5c43)cc2C(F)(F)F)CC1 the Potency [1] was “inactive”, the Potency [3] was 10.7 µM (active) and the Potency [5] was 13.3 nM (active) and 12.9 nM (active). The Potency [4] was 13.3 nM (active) and 20.4 nM (active).

In the case of CCn1c(-c2nonc2N)nc2cncc(CNC3CCNCC3)c21, the Potency [1] is reported as “inactive”, the Potency [3] is reported as “inactive” and the Potency [5] is reported as 12.9 µM (active).

With O=C(Nc1cccc(Cl)c1)Nc1ncc(CCNc2ncnc3ccsc23)s1 the Potency [1] was “inactive” and the Potency [5] was 1.86 µM (active).

For NC(=O)c1nnn(Cc2cc(Cl)c(C(=O)c3ccc(Cl)cc3)c(Cl)c2)c1N, the Potency [1] was “inactive”, the Potency [2] was 26.8 µM (active) and the Potency [12] was “inactive”. The activation [13] was 5.43% [at 17.1 µM, percent relative to cAMP agonist control] (inactive), the activity change, negative = inhibition [14] was -14.9% [at 12.7 µM] (inactive) and the outcome [15] was “inactive”. For the same compound, the outcome [16] was “inactive”.

With Fc1ccc(CNc2ncnc3ccc(F)cc23)cc1 the Potency [1] was “inactive”, the Potency [2] was 16.9 µM (active) and the Potency [3] was 8.49 µM (active). The outcome [11] was “inactive”.

For C[C@H]1COC2=C1C(=O)C(=O)c1c2ccc2c1CCCC2(C)C, the Potency [1] was “inactive” and the Potency [3] was 19 µM (active).

For CCCCn1c(=O)n(Cc2ccccc2F)c(=O)c2[nH]c(Cc3ccc(NC(C)=O)cc3)nc21, the Potency [1] was “inactive”, the Potency [3] was 6.01 µM (active) and the Potency [5] was “inactive”.

In the case of COc1ccc(-c2ccc3ncc4c(c3c2)n(-c2ccc(N3CCNCC3)c(C(F)(F)F)c2)c(=O)n4C)cn1, the Potency [1] is reported as “inactive”, the Potency [2] is reported as “inactive” and the Potency [5] is reported as 5.2 nM (active) and 14.6 nM (active) and 13.2 nM (active). The Potency [4] was 7.3 nM (active) and 14.6 nM (active) and 18.6 nM (active).

In the case of Cc1cccc(Nc2nc(N[C@@H]3CCCC[C@H]3N)ncc2C(N)=O)c1, the Potency [1] is reported as “inactive”, the Potency [2] is reported as 15.1 µM (active) and the Potency [5] is reported as 1.48 µM (active). The Potency [4] was 1.48 µM (active).

For CNC(=O)c1cc(Oc2ccc(NC(=O)Nc3ccc(Cl)c(C(F)(F)F)c3)c(F)c2)ccn1, the Potency [1] was “inactive”, the Potency [3] was 9.52 µM (active) and the Potency [5] was 14.5 µM (active). For the same compound, the Potency [4] was 18.3 µM (active).

In the case of O=C(CO)N1CCC(c2[nH]nc(-c3ccc(Cl)cc3)c2-c2ccncn2)CC1, the Potency [1] is reported as “inactive”, the Potency [3] is reported as 6.74 µM (active) and the Potency [5] is reported as “inactive”.

With CC1(C)CC(=O)c2c(C(F)(F)F)nn(-c3ccc(C(N)=O)c(NC4CCC(O)CC4)c3)c2C1 (configuration not stated) the Potency [1] was “inactive”, the Potency [3] was 6.01 µM (active) and the Potency [5] was 57.8 nM (active) and 83.3 nM (active). For the same compound, the Potency [4] was 57.8 nM (active) and 83.3 nM (active).

With CCN1CCN(c2ccc(Nc3cc(N(C)C(=O)Nc4c(Cl)c(OC)cc(OC)c4Cl)ncn3)cc2)CC1 the Potency [1] was “inactive”, the Potency [3] was 23.9 µM (active) and the Potency [5] was “inactive”. For the same compound, the Potency [4] was “inactive”.

In the case of Nc1ncnc2c1c(-c1cccc(OCc3ccccc3)c1)cn2C1CC(CN2CCC2)C1 (configuration not stated), the Potency [1] is reported as “inactive”, the Potency [2] is reported as 12 µM (active) and the Potency [5] is reported as 4.59 µM (active). For the same compound, the Potency [4] was 2.9 µM (active), the activity [7] was -26% and the Potency [8] was 30.4 µM (active). It also gave an activity [9] of -29.1% and an activity [10] of -91.7%.

In the case of O=C(CC12CC3CC(CC(C3)C1)C2)Nc1cccc2nc(NCCNCCO)ccc12, the Potency [1] is reported as “inactive”, the Potency [3] is reported as “inactive” and the Potency [5] is reported as 20.9 µM (active). The Potency [4] was 20.9 µM (active).

For CC(C)CN(C[C@@H](O)[C@H](Cc1ccccc1)NC(=O)O[C@H]1CO[C@H]2OCC[C@H]21)S(=O)(=O)c1ccc(N)cc1, the Potency [1] was “inactive”, the Potency [3] was 7.56 µM (active) and the outcome [11] was “inactive”.

In the case of C[C@@]1(C(=O)Nc2ccc(F)nc2)CCCN1c1nc(Nc2cc(C3CC3)[nH]n2)c2cccn2n1, the Potency [1] is reported as “inactive” and the Potency [5] is reported as 2.95 µM (active).

In the case of O=C1NC(=O)C(c2cnc3ccccn23)=C1c1cn2c3c(cccc13)CN(C(=O)N1CCOCC1)CC2, the Potency [1] is reported as “inactive” and the Potency [5] is reported as 0.0148 µM (active).

With Cc1cc(OCCCS(C)(=O)=O)cc(C)c1-c1cccc(COc2ccc3c(c2)OC[C@H]3CC(=O)O)c1 the Potency [1] was “inactive” and the Potency [3] was 21.3 µM (active).

With C=CCc1cccc(C=NNC(=O)CN2CCN(Cc3ccccc3)CC2)c1O the Potency [1] was “inactive” and the outcome (Papain (Carica papaya)) was “inactive”.
